BAZ2B block = qHTS Assay for Inhibitors of BAZ2B | AlphaScreen BAZ2B-H3K14Ac peptide displacement | Potency, µM (highest dose often 114 µM), for inactives: top-dose activity change, negative = inhibition, hits mostly inhibitors | actives 4.4% (n = 360,000) | AID 504333, 2011; note: % is set by controls: 0 for no effect and ±100 for the full control effect; nearly all actives have a fitted effect of over 60% in size
Target sequence (Q9UIF8 whole entry, looked up): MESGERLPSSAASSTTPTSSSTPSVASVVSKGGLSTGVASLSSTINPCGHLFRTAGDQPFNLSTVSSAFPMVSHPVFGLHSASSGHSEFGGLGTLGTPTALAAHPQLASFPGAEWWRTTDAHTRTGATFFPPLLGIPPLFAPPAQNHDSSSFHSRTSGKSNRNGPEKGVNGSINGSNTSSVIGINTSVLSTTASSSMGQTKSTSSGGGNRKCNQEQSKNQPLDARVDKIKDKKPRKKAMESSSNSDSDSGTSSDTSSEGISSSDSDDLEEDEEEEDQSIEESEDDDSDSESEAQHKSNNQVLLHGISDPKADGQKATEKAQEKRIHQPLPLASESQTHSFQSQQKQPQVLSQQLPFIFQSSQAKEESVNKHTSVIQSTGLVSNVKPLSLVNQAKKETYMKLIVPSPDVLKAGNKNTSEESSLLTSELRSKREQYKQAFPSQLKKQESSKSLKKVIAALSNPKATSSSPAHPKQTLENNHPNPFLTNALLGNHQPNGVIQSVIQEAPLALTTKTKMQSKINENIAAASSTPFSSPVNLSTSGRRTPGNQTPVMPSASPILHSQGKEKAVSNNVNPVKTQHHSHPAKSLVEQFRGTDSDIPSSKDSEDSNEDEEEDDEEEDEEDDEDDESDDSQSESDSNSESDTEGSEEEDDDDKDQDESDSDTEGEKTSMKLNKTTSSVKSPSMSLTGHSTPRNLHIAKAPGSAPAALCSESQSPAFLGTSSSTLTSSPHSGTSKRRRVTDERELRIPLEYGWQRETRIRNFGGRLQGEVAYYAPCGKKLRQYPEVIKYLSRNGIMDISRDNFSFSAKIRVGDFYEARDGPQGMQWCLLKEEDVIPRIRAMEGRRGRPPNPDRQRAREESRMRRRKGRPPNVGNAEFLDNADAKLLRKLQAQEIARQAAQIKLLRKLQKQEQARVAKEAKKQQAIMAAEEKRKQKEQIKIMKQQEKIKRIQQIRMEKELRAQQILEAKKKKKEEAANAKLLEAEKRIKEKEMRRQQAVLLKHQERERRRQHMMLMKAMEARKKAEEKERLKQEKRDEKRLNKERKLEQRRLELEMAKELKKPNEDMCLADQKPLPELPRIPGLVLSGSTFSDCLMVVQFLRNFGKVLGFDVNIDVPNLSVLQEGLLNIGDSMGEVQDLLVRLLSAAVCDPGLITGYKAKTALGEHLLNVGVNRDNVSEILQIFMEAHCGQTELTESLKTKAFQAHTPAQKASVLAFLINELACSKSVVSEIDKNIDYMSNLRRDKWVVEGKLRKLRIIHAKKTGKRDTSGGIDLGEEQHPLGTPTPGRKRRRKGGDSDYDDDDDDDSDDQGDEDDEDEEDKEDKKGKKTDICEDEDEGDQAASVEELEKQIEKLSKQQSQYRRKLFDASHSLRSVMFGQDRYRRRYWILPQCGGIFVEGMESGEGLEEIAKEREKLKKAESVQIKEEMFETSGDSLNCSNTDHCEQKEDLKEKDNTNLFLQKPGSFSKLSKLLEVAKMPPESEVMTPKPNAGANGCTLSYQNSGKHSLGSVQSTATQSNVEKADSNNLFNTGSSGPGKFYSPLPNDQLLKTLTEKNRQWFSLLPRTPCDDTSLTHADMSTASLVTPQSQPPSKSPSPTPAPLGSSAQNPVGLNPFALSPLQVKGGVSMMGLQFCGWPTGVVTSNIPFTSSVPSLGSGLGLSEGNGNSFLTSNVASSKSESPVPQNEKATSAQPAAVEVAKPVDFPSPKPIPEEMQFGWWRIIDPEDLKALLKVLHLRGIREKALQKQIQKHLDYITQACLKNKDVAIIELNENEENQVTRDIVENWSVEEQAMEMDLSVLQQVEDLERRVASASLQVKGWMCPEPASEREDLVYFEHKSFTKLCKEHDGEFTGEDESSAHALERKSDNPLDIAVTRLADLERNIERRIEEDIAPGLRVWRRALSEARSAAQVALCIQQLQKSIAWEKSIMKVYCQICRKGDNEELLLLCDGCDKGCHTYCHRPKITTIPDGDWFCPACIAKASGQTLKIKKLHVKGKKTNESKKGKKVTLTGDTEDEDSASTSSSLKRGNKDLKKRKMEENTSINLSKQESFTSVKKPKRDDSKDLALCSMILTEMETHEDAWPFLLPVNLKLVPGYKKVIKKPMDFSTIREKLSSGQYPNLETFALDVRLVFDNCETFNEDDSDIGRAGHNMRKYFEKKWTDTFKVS
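Compounds, titrated to a top concentration of 110 uM, were incubated 30 min at room temperature with preformed BAZ2B/acetyl-K14 H3 peptide complex (50 nM each). Proximity signal was measured by AlphaScreen after 20 min with beads.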
JMJD2A Tudor inh = qHTS Assay for Inhibitors of JMJD2A-Tudor Domain; AlphaScreen JMJD2A-Tudor / H3K4me3 peptide binding; Lysine-specific demethylase 4A (Homo sapiens), O75164; actives 4.4% (n = 390,000); Potency, µM (highest dose often 114 µM), for inactives: at the highest dose activity change, negative = inhibition, most hits filed as inhibitors; note: % is set by controls: 0 for no effect and ±100 for the full control effect; nearly all actives have a fitted effect of over 50% in size
Sfp PPTase inh = qHTS Assay for Inhibitors of Bacillus subtilis Sfp phosphopantetheinyl transferase (PPTase) | Biochemical Sfp PPTase activity, qHTS | AID 1490, 2009 | actives 3.5% (n = 310,000) | Potency, µM, for the others: largest response in the series, negative = inhibition, most hits filed as inhibitors | 4'-phosphopantetheinyl transferase ffp (Bacillus subtilis), Q9F4F7;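 note: the enzyme is Sfp with the accession as filed and its product quenches rhodamine fluorescence; 0% = enzyme reaction without inhibitor and -100% = no enzyme wells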
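After 15 min at room temperature with compound, 15 nM Sfp received 5 uM rhodamine-CoA plus 12.5 uM BHQ-2-ybbR (50 mM Hepes pH 7.6, 10 mM MgCl2). Rate came from the fluorescence difference over 30 min, ex 525/em 598 nm.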
HP1b chromo inh = HTS for Inhibitors of HP1-beta Chromodomain Interactions with Methylated Histone Tails | AlphaScreen HP1-beta / biotin-H3K9me3 peptide binding | Potency, µM (series often up to 114 µM), for the others: at the top dose activity change, negative = inhibition, hits mostly inhibitors | actives 0.56% (n = 390,000) | Chromobox protein homolog 1 (Homo sapiens), P83916; note: nearly all actives have a fitted effect of over 70% in size
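Compound inhibition of the preformed complex between 50 nM HP1-beta and 50 nM biotinylated H3K9me3 peptide was read by AlphaScreen. Buffer was PBS pH 7.4 with 0.01% Tween-20. Incubations ran 30 min at room temperature, with 10 ug/mL donor/acceptor beads.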
L3MBTL1 block = qHTS Assay for the Inhibitors of L3MBTL1; AlphaScreen L3MBTL1–H3K9me1 peptide binding; Potency, µM (titrated, usually from 57.1 µM), inactives show at the top dose activity, negative = inhibition, usual class: inhibitors; actives 0.66% (n = 230,000); AID 485360, 2010; note: % is set by controls: 0 for no effect and ±100 for the full control effect; nearly all actives have a fitted effect of over 60% in size
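L3MBTL1 (50 nM) pre-complexed 30 min with biotinylated H3(1-15)K9me1 peptide (75 nM), then compounds added for 30 min at room temperature; AlphaScreen streptavidin donor/nickel chelate acceptor beads (10 ug/mL final) read after 30 min dark incubation.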
G9a inh = qHTS Assay for Inhibitors of Histone Lysine Methyltransferase G9a. Histone-lysine N-methyltransferase EHMT2 (Homo sapiens), Q96KQ7. G9a H3K9 monomethylation, AlphaScreen, 2 h. Potency, µM (doses to about 102 µM), for the others: top-dose activity, negative = inhibition, most hits filed as inhibitors. actives 8.8% (n = 350,000). AID 504332, 2011; note: % is set by controls: 0 for no effect and ±100 for the full control effect; nearly all actives have a fitted effect of over 75% in size
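Compounds were preincubated with 20 nM G9a for 15 min, after which biotinylated H3K9 peptide (500 nM) and SAM (20 uM) started a 2 h room-temperature reaction. Monomethylated product was quantified by antibody-based AlphaScreen chemiluminescence.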
* hit, by the source's call; u = inconclusive; x = no result shown; ! = not confirmed by another sample; [ ] = dose if it differs, or a comment. Sampled rows, rich in hits. Any-hit rate of the full collection: about 12%. Calls come from the whole dose curve; as a rule, active = well fitted curve in the direction sought with a large enough effect; inconclusive = small, poorly fitted or top-dose-only effect, or another doubt; inactive = no such curve, though single readings can be large; an effect the other way counts as inactive or inconclusive. Potency is the fitted concentration of half-maximal effect.

SMILES	BAZ2B block	JMJD2A Tudor inh	Sfp PPTase inh	HP1b chromo inh	L3MBTL1 block	G9a inh
Nc1nnc(Cc2c[nH]c3ccccc23)s1	-5.5%	-21.6%	4.2%	18.3%	-7.3%	44.7µM*
O=C(Cn1c(=O)oc2cc(S(=O)(=O)NC3CCCC3)ccc21)Nc1ccc(F)c(F)c1	-1.9%	6.2%	x	39.7%	x	11.7%[59 µM]
COc1cccc(C(=O)N2CCN(Cc3ccccn3)CC2)c1	20µM*	3.55µM*	44.7µM*	-22.5%	x	44.7µM*
CCOC(=O)C1=C(C)N(CC(C)C)C(=O)/C1=C\c1ccc(OCC(=O)Nc2ccccc2)cc1	-37.1%[57.1 µM]	-35.9%[57.1 µM]	7.8%	-4.7%	-18.3%	50.1µM*
Cc1cc(/C=C2\SC(=S)N(Cc3ccco3)C2=O)c(C)n1-c1cccnc1	12.6µM*	-22.9%	1.7%	6.3%	-1.6%	u
CCn1c(SC(C)C)nnc1C1CCN(S(=O)(=O)c2ccc(OC)cc2)CC1	-5.8%	44.7µM*	8.2%	54.5%	-1.6%	u
Cc1ccc(C2C(C(=O)c3sc(C)nc3C)=C(O)C(=O)N2CCN2CCOCC2)o1 (configuration not stated)	-33.2%	u	-9.1%	4.5%	-0.9%	35.5µM*
O=C(Cc1ccccc1)NNS(=O)(=O)c1ccc(F)cc1	-14.5%	-10.2%	7.7%	29.3%	-3.1%	3.5%
O=C(N/N=C/c1ccoc1)c1ccc(Br)cc1	u	-29.8%	-7.3%	15.1%	x	53.4%
CCN(CC)CCn1c(-c2ccccc2)csc1=Nc1ccccc1	50.1µM*	17.8µM*	x	u	x	2.24µM*
C/C(=N\Nc1nccnc1Cl)c1ccc([N+](=O)[O-])cc1	-19.3%	-13.5%	79.4µM*	-3.6%	5.1%	17.8%[59 µM]
CSc1ccc(NC(N)=S)cc1	-25.3%	-4.8%	4.5%	25.5%	-2.2%	-24.8%
COc1ccc(C2c3c(n(C)c4ccccc34)C(=O)N2CC(=O)Nc2cccc(Cl)c2)cc1 (configuration not stated)	-14.5%	-32.8%	x	16.4%	x	-12.6%[59 µM]
O=C(NCC1CCCO1)c1nc2c(nnn2Cc2ccc(F)cc2)c(=O)[nH]1 (configuration not stated)	-17.2%	u	-15.3%	27.2%	4.9%	50.1µM*
CCOc1ccc(NC(=O)c2ccc3nc(Cc4ccccc4)oc3c2)cc1	-3.1%	-11.5%	x	18.8%[57 µM]	x	-1.4%[59 µM]
Cc1[nH]n(C(N)=S)c(=O)c1N=Nc1cccc(Cl)c1	-4.0%	-25.8%	5.7%	-0.8%	x	39.8µM*
O=C(CNCC1CCCO1)N1CCN(S(=O)(=O)c2ccc3ccccc3c2)CC1 (configuration not stated)	56.2µM*	7.94µM*	-10.7%	-34.6%	x	u
COc1ccc(Nc2nc(N)nc(CSC(=S)N3CCN(C)CC3)n2)cc1	u	-11.7%	-2.0%	24.5%	-6.7%	x
Fc1ccc(C2=CC(c3ccc(Br)o3)n3ncnc3N2)cc1 (configuration not stated)	-15.5%	31.6µM*	-100.7%	-6.9%	-2.7%	8.91µM*
CCOC(=O)c1ccc(NC2=CC(=O)C(=O)c3ccccc32)cc1	u	u	50.1µM*	u	-21.3%	u
CCN(c1ccc(NC(=O)COC(=O)c2ccc(C)c(S(=O)(=O)N3CCOCC3)c2)cc1)C(C)C	u	22.4µM*	-7.9%	u	x	4.47µM*
Cc1ccc(S(=O)(=O)NCCc2ccc(S(N)(=O)=O)cc2)cc1	2.1%	21.1%	5.3%	54.2%	x	14.1µM*
Cc1ccc(C)c(CN2C(=O)c3ccccc3S(=O)c3ccc(C(=O)NCc4ccco4)cc32)c1 (configuration not stated)	-22.8%	-28.3%	x	-1.9%	x	-36.4%[59 µM]
O=C(CN1C(=O)NC2(CCCC2)C1=O)Nc1cc(C(F)(F)F)ccc1N1CCCCC1	3.9%	-14.2%	x	15.9%	-7.7%	44.7µM*
Cc1[nH]c2ccccc2c1Cc1n[nH]c(=S)o1	-12.4%	79.4µM*	7.7%	10.3%	x	8.91µM*
SMILES	BAZ2B block	JMJD2A Tudor inh	Sfp PPTase inh	HP1b chromo inh	L3MBTL1 block	G9a inh
CCOc1ccccc1/C=N/Nc1nc2c(N)ncnc2n1[C@H]1O[C@@H](CO)[C@H](O)[C@@H]1O	-9.5%	-14.1%	56.2µM*	36.2%	-2.8%	9.5%[59 µM]
CCc1ncc(CN2CCCC(C(=O)Nc3cccc(-c4cccc(C)c4)c3)C2)cn1 (configuration not stated)	-18.1%	79.4µM*	9.4%	-12.8%	x	-3.6%
COc1ccc(NC(=O)c2ccc(NC(=O)c3cccs3)cc2)cc1	-0.1%	-8.8%	-8.3%	-4.5%	x	x
CC(C)(C)c1ccccc1OCC(=O)Nc1ncn[nH]1	u	-14.0%	0.5%	37.8%	x	35.5µM*
Cc1c(NC(=O)CN2CC(C)OC(C)C2)c(=O)n(-c2ccccc2)n1C (configuration not stated)	20µM*	11.2µM*!	u	56.2µM*!	-2.0%	15.8µM*
COC(=O)c1ccc(CSc2ccc3nnc(-c4ccc(F)cc4)n3n2)o1	x	-19.3%	-10.1%	27.8%	x	-11.5%
CC(=O)Nc1sc2c(c1C#N)CCCC2	4.0%	-5.8%	6.2%	29.3%	x	6.6%[59 µM]
COC(=O)CSc1nnc(-c2cccc(NC(=O)c3ccc(C)cc3)c2)n1C	8.0%	-21.9%	3.2%	21.0%	35.1%	-47.2%
CC(C)C[C@@H](CC(=O)N[C@@H](CCC(=O)O)CC(=O)O)NC(=O)[C@@H]1CCCC[C@H]1NC(=O)C[C@H](CCCN)NC(=O)C[C@H](Cc1ccccc1)NC(=O)[C@@H]1CCCC[C@H]1N	x	x	-16.1%	x	x	x
Cc1nc(Nc2ccc(S(N)(=O)=O)cc2)sc1C(=O)Nc1ccccc1	-22.5%	-25.4%	6.3%	-4.3%	-7.3%	-48.8%
Cc1cccc(N2CCN(C(=O)CSc3ccsc3[N+](=O)[O-])CC2C)c1 (configuration not stated)	39.8µM*	u	-7.2%	-36.1%	31.6µM*	u
Cc1ccccc1C(=O)Nc1ccc2nc(SCC(=O)N3CCc4ccccc43)sc2c1	-14.9%	5.3%	x	68.6%	x	7.9%[59 µM]
CCOC(=O)CSc1nc(-c2ccc(OC)cc2)ns1	51.5%	26.8%[57.1 µM]	22.4µM*	19.2%	21.3%	5.01µM*
Fc1ccc(C2CC(c3ccc(F)cc3)n3ncnc3N2)cc1 (configuration not stated)	-31.7%	-26.7%	-2.4%	16.9%	2.0%	-20.1%
Cc1ccc(C(=O)N/C(=C\c2ccc(Br)cc2)c2nc(=S)[nH][nH]2)cc1	u	44.7µM*	0.6%	-18.4%	-12.5%	14.9%
CCc1ccc(C(O)(CC(C)C)C(CN2CCOCC2)c2ccccc2)cc1 (configuration not stated)	0.4%	-23.4%	-5.7%	19.0%	x	7.3%
Cc1[nH]c(=O)[nH]c(=O)c1/C=N/NC(=O)[C@@H](N)CC(C)C	50.1µM*	u	-26.1%	38.9%	-24.9%	u
